Laboratory results reported in PubChem BioAssay AID1159580 (chemical genetic matrix, 2015).
Where “and” joins values, the source holds several entries; their conditions need not be identical. Identical values can stand only once. The campaign covered roughly 5,500 compounds. About 2,000 (36%) were called active. Roughly 18% stayed inconclusive and do not appear here. Rule as the data show it: active = normalized growth mostly below about 0.91 (no sharp cut-off); inconclusive = no clear call, values can overlap the other calls; inactive = mostly above about 0.92. The list shows a part of the results.

Experiment: chemical genetic growth profiling, strain panel (AID 1159580);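 also: tested at 20 µM; growth read once vehicle control cultures reached saturation at 30 °C; 1 = growth at the plate median or of vehicle wells; lower values mean less growth of the strain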
Details: S. cerevisiae deletion strains, growth OD

Measured: normalized growth

OCCN(CCO)c1nc(N2CCCCC2)c2nc(N(CCO)CCO)nc(N3CCCCC3)c2n1
inactive: locus YAL013W, strain DEP1, stronger effect = lower value 1.02 | locus YAL021C, strain ccr4, stronger effect = lower value 0.962 | locus YAL026C, strain drs2, stronger effect = lower value 0.964 | locus YAL030W, strain snc1, stronger effect = lower value 0.992 | locus YAL040C, strain CLN3, stronger effect = lower value 0.999 | locus YBL061C, strain skt5, stronger effect = lower value 0.992 | locus YBR009C, strain hhf1, stronger effect = lower value 0.981 | locus YBR021W, strain FUR4, stronger effect = lower value 0.956 | locus YBR023C, strain chs3, stronger effect = lower value 1 | locus YBR171W, strain sec66, stronger effect = lower value 0.994 | locus YBR229C, strain ROT2, stronger effect = lower value 1.01 | locus YBR231C, strain swc5, stronger effect = lower value 0.944 | locus YBR279W, strain paf1, stronger effect = lower value 0.986 | locus YCL011C, strain gbp2, stronger effect = lower value 0.998 | locus YCL016C, strain dcc1, stronger effect = lower value 1.03 | locus YCL029C, strain bik1, stronger effect = lower value 1.01 | locus YCL061C, strain MRC1 (second series), stronger effect = lower value 1 | locus YCL061C, strain MRC1, stronger effect = lower value 1 | locus YCL069W, strain vba3, stronger effect = lower value 0.97 | locus YCR088W, strain abp1, stronger effect = lower value 0.989 | locus YDL005C, strain med2, stronger effect = lower value 0.978 | locus YDL035C, strain GPR1, stronger effect = lower value 1.01 | locus YDL040C, strain nat1, stronger effect = lower value 0.976 | locus YDL074C, strain BRE1, stronger effect = lower value 0.979 | locus YDL101C, strain DUN1, stronger effect = lower value 1 | locus YDL134C, strain PPH21, stronger effect = lower value 1 | locus YDL185W, strain tfp1, stronger effect = lower value 0.995 | locus YDL192W, strain arf1, stronger effect = lower value 0.999 | locus YDR001C, strain nth1, stronger effect = lower value 0.993 | locus YDR069C, strain doa4, stronger effect = lower value 0.969 | locus YDR101C, strain arx1, stronger effect = lower value 0.99 | locus YDR137W, strain rgp1, stronger effect = lower value 1.01 | locus YDR150W, strain NUM1, stronger effect = lower value 1.01 | locus YDR159W, strain sac3, stronger effect = lower value 0.937 | locus YDR162C, strain NBP2, stronger effect = lower value 1 | locus YDR297W, strain sur2, stronger effect = lower value 0.997 | locus YDR318W, strain mcm21, stronger effect = lower value 0.996 | locus YDR334W, strain swr1, stronger effect = lower value 0.974 | locus YDR335W, strain msn5, stronger effect = lower value 0.988 | locus YDR363W, strain ESC2, stronger effect = lower value 1.03 | locus YDR388W, stronger effect = lower value 0.998 | locus YDR392W, strain spt3, stronger effect = lower value 0.898 | locus YDR502C, strain sam2, stronger effect = lower value 1.01 | locus YEL003W, strain gim4, stronger effect = lower value 0.964 | locus YEL037C, strain rad23, stronger effect = lower value 0.965 | locus YEL061C, strain CIN8 (second series), stronger effect = lower value 0.976 | locus YEL061C, strain CIN8, stronger effect = lower value 1.01 | locus YER002W, strain NOP16, stronger effect = lower value 1 | locus YER015W, strain faa2, stronger effect = lower value 0.978 | locus YER016W, strain bim1, stronger effect = lower value 0.976 | locus YER110C, stronger effect = lower value 1 | locus YER111C, strain swi4, stronger effect = lower value 0.971 | locus YER155C, strain BEM2 (second series), stronger effect = lower value 0.992 | locus YER155C, strain BEM2, stronger effect = lower value 1.01 | locus YER167W, strain BCK2, stronger effect = lower value 1.02 | locus YFR010W, strain ubp6, stronger effect = lower value 0.956 | locus YGL078C, strain dbp3, stronger effect = lower value 1 | locus YGL086W, strain mad1, stronger effect = lower value 0.998 | locus YGL167C, strain pmr1, stronger effect = lower value 0.987 | locus YGL173C, strain kem1, stronger effect = lower value 0.982 | locus YGL227W, strain vid30, stronger effect = lower value 0.989 | locus YGL240W, strain doc1, stronger effect = lower value 0.979 | locus YGL248W, strain PDE1, stronger effect = lower value 1.01 | locus YGL253W, strain hxk2, stronger effect = lower value 0.956 | locus YGR135W, strain pre9, stronger effect = lower value 0.993 | locus YGR229C, strain SMI1, stronger effect = lower value 0.996 | locus YGR252W, strain gcn5, stronger effect = lower value 0.931 | locus YHR013C, strain ard1, stronger effect = lower value 0.988 | locus YHR027C, strain rpn1, stronger effect = lower value 0.984 | locus YHR030C, strain SLT2, stronger effect = lower value 1.01 | locus YHR079C, strain IRE1 (second series), stronger effect = lower value 0.994 | locus YHR079C, strain IRE1, stronger effect = lower value 1.1 | locus YHR094C, strain hxt1, stronger effect = lower value 0.998 | locus YHR129C, strain ARP1, stronger effect = lower value 1.01 | locus YHR142W, strain chs7, stronger effect = lower value 0.97 | locus YHR200W, strain rpn10, stronger effect = lower value 1 | locus YIL066C, strain RNR3, stronger effect = lower value 1.02 | locus YIL073C, strain SPO22, stronger effect = lower value 1.01 | locus YIL125W, strain kgd1, stronger effect = lower value 1 | locus YIR030C, strain dcg1, stronger effect = lower value 0.995 | locus YJL092W, strain hpr5, stronger effect = lower value 0.979 | locus YJL095W, strain BCK1 (second series), stronger effect = lower value 0.997 | locus YJL095W, strain BCK1, stronger effect = lower value 0.988 and 1.01 | locus YJL115W, strain asf1, stronger effect = lower value 0.99 | locus YJL129C, strain trk1, stronger effect = lower value 0.95 | locus YJL134W, strain LCB3, stronger effect = lower value 1 | locus YJL154C, strain vps35, stronger effect = lower value 0.992 | locus YJL164C, strain tpk1, stronger effect = lower value 0.975 | locus YJL166W, strain qcr8, stronger effect = lower value 1.01 | locus YJL168C, strain set2, stronger effect = lower value 0.991 | locus YJL187C, strain SWE1 (second series), stronger effect = lower value 1 | locus YJL187C, strain SWE1, stronger effect = lower value 0.989 | locus YJR043C, strain POL32, stronger effect = lower value 1.01 | locus YJR066W, strain TOR1, stronger effect = lower value 0.982 | locus YJR075W, strain HOC1, stronger effect = lower value 0.997 | locus YKL009W, strain mrt4, stronger effect = lower value 0.998 | locus YKL068W, stronger effect = lower value 1 | locus YKL085W, strain MDH1 (second series), stronger effect = lower value 1.01 | locus YKL085W, strain MDH1, stronger effect = lower value 1.01 | locus YKL160W, strain elf1, stronger effect = lower value 1.04 | locus YKL190W, strain CNB1, stronger effect = lower value 1.01 | locus YKR001C, strain vps1, stronger effect = lower value 1.02 | locus YKR026C, strain gcn3, stronger effect = lower value 0.991 | locus YLL001W, strain dnm1, stronger effect = lower value 1 | locus YLL026W, stronger effect = lower value 0.99 | locus YLL041C, strain sdh2, stronger effect = lower value 0.969 | locus YLR027C, strain aat2, stronger effect = lower value 0.986 | locus YLR039C, strain RIC1, stronger effect = lower value 1.06 | locus YLR058C, strain SHM2, stronger effect = lower value 1.01 | locus YLR102C, strain apc9, stronger effect = lower value 0.987 | locus YLR113W, strain HOG1, stronger effect = lower value 0.999 | locus YLR221C, strain rsa3, stronger effect = lower value 1.02 | locus YLR258W, strain gsy2, stronger effect = lower value 0.997 | locus YLR262C, strain YPT6 (second series), stronger effect = lower value 1.02 | locus YLR262C, strain YPT6, stronger effect = lower value 0.994 | locus YLR268W, strain sec22, stronger effect = lower value 1.01 | locus YLR320W, strain mms22, stronger effect = lower value 1.04 | locus YLR330W, strain CHS5, stronger effect = lower value 1.01 | locus YLR342W, strain FKS1 (second series), stronger effect = lower value 1.02 | locus YLR342W, strain FKS1, stronger effect = lower value 0.99 | locus YLR357W, strain rsc2, stronger effect = lower value 0.985 | locus YLR370C, strain arc18, stronger effect = lower value 0.999 | locus YLR371W, strain rom2, stronger effect = lower value 0.996 | locus YLR384C, strain iki3, stronger effect = lower value 0.994 | locus YLR418C, strain cdc73, stronger effect = lower value 0.976 | locus YML016C, strain PPZ1, stronger effect = lower value 1.01 | locus YML032C, strain rad52, stronger effect = lower value 0.988 | locus YML120C, strain ndi1, stronger effect = lower value 1.02 | locus YML124C, strain tub3, stronger effect = lower value 0.995 | locus YMR058W, strain fet3, stronger effect = lower value 0.968 | locus YMR078C, strain ctf18, stronger effect = lower value 0.994 | locus YMR125W, strain sto1, stronger effect = lower value 0.992 | locus YMR129W, stronger effect = lower value 0.983 | locus YMR205C, strain PFK2, stronger effect = lower value 1.01 | locus YMR223W, strain ubp8, stronger effect = lower value 0.997 | locus YMR231W, strain pep5, stronger effect = lower value 0.989 | locus YMR307W, strain GAS1, stronger effect = lower value 1.02 and 0.989 | locus YNL067W, strain RPL9B, stronger effect = lower value 1 | locus YNL071W, strain lat1, stronger effect = lower value 0.98 | locus YNL128W, strain TEP1, stronger effect = lower value 0.995 | locus YNL153C, strain GIM3, stronger effect = lower value 0.968 | locus YNL175C, strain NOP13, stronger effect = lower value 0.993 | locus YNL183C, strain NPR1, stronger effect = lower value 0.956 | locus YNL197C, strain WHI3, stronger effect = lower value 0.988 | locus YNL209W, strain ssb2, stronger effect = lower value 0.993 | locus YNL224C, strain SQS1, stronger effect = lower value 0.999 | locus YNL233W, strain BNI4, stronger effect = lower value 0.982 | locus YNL248C, strain rpa49, stronger effect = lower value 0.973 | locus YNL250W, strain rad50, stronger effect = lower value 1.01 | locus YNL271C, strain bni1, stronger effect = lower value 0.998 | locus YNL298W, strain CLA4, stronger effect = lower value 0.991 | locus YNL307C, strain MCK1, stronger effect = lower value 0.997 | locus YNL322C, strain KRE1 (second series), stronger effect = lower value 0.988 | locus YNL322C, strain KRE1, stronger effect = lower value 1.02 | locus YNR049C, strain mso1, stronger effect = lower value 0.984 | locus YNR052C, strain pop2, stronger effect = lower value 1 | locus YOL012C, strain htz1 2.13 | locus YOL147C, strain pex11, stronger effect = lower value 1 | locus YOR001W, strain rrp6, stronger effect = lower value 0.928 | locus YOR061W, strain CKA2, stronger effect = lower value 1.02 | locus YOR069W, strain VPS5, stronger effect = lower value 1.01 | locus YOR070C, strain gyp1, stronger effect = lower value 0.996 | locus YOR080W, strain dia2, stronger effect = lower value 0.986 | locus YOR083W, strain WHI5 (second series), stronger effect = lower value 0.981 | locus YOR106W, strain vam3, stronger effect = lower value 1.01 | locus YOR136W, strain idh2, stronger effect = lower value 1 | locus YOR144C, strain elg1, stronger effect = lower value 0.999 | locus YOR184W, strain ser1, stronger effect = lower value 0.997 | locus YOR231W, strain MKK1, stronger effect = lower value 1.02 | locus YOR265W, strain rbl2, stronger effect = lower value 0.997 | locus YOR270C, strain vph1, stronger effect = lower value 0.948 | locus YOR290C, strain snf2, stronger effect = lower value 0.931 | locus YOR316C, strain cot1, stronger effect = lower value 0.999 | locus YPL051W, strain arl3, stronger effect = lower value 1.05 | locus YPL055C, strain LGE1, stronger effect = lower value 0.996 and 1.03 | locus YPL078C, strain atp4, stronger effect = lower value 1 | locus YPL106C, strain sse1, stronger effect = lower value 1.01 | locus YPL240C, strain hsp82, stronger effect = lower value 0.99 | locus YPL241C, strain CIN2, stronger effect = lower value 1 | locus YPL256C, strain CLN2, stronger effect = lower value 1 | locus YPR119W, strain clb2, stronger effect = lower value 0.994 | locus YPR141C, strain kar3, stronger effect = lower value 0.995 | locus YPR163C, strain tif3, stronger effect = lower value 1 | locus YPR167C, strain met16, stronger effect = lower value 0.996 | strain wtn01, stronger effect = lower value 0.994
active: locus YDR195W, strain ref2 0.135 | locus YKR091W, strain srl3, stronger effect = lower value 0.551 | locus YOR083W, strain WHI5, stronger effect = lower value 0.233
